# Measurements reported in PubChem BioAssay (NCATS).
# Inconclusive results are not listed. A call without a number means that no potency is given here. Values without a mark were called inactive. The source made the active and inactive calls. Calls follow the shape of the dose curve; as a rule, active = well fitted curve in the direction sought with a large enough effect; inconclusive = small, poorly fitted or top-dose-only effect, or another doubt; inactive = no such curve, though single readings can be large; an effect the other way counts as inactive or inconclusive.
# Legend:
# UISO = assay: qHTS assay to identify novel small-molecules to repurpose for Merkel cell carcinoma treatment (AID 1296009); conditions: MCC and control cell lines, CellTiter-Glo viability, 72 h; series mostly up to 46 µM; also: nearly all actives have a fitted effect of over 60% in size
# Outline: (§1)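 Dose-response viability screen; 72 hr exposure at 37 degree celsius; CellTiter-Glo added, 10 min room temperature, luminescence read; RLUs scaled between no-cell and DMSO wells.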
# WaGa = assay: as above; conditions: MCC and control cell lines, CellTiter-Glo viability, 72 h; series mostly up to 46 µM
# Outline: as §1
# C33A = assay: Primary qHTS to identify gynecologic anti-cancer compounds using libraries of approved drugs and bioactive compounds (AID 1345084); conditions: Gynecologic cancer cell panel viability, ATPlite luminescence, 48 h; series mostly up to 57.5 µM; also: nearly all actives have a fitted effect of over 55% in size
# Outline: (§2)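 In this quantitative HTS, cell killing is estimated from loss of ATP-dependent luciferase light. Cells see five compound concentrations over a 48 h exposure.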
# CAOV3 = assay: as above; conditions: Gynecologic cancer cell panel viability, ATPlite luminescence, 48 h; series mostly up to 57.5 µM
# Outline: as §2
# CASKI = assay: as above; conditions: Gynecologic cancer cell panel viability, ATPlite luminescence, 48 h; series mostly up to 57.5 µM
# Outline: as §2
# Es-2 = assay: as above; conditions: Gynecologic cancer cell panel viability, ATPlite luminescence, 48 h; series mostly up to 57.5 µM
# Outline: as §2
# HeLa = assay: as above; conditions: Gynecologic cancer cell panel viability, ATPlite luminescence, 48 h; series mostly up to 57.5 µM
# Outline: as §2
# Hek293T = assay: as above; conditions: Gynecologic cancer cell panel viability, ATPlite luminescence, 48 h, control line for the selectivity index; series mostly up to 57.5 µM
# Outline: as §2
# JEG-3 = assay: as above; conditions: Gynecologic cancer cell panel viability, ATPlite luminescence, 48 h; series mostly up to 57.5 µM
# Outline: as §2
# OV90 = assay: as above; conditions: Gynecologic cancer cell panel viability, ATPlite luminescence, 48 h; series mostly up to 57.5 µM
# Outline: as §2
# PA-1 = assay: as above; conditions: Gynecologic cancer cell panel viability, ATPlite luminescence, 48 h; series mostly up to 57.5 µM
# Outline: as §2
# SKOV3 = assay: as above; conditions: Gynecologic cancer cell panel viability, ATPlite luminescence, 48 h; series mostly up to 57.5 µM
# Outline: as §2
# Tov-21-G = assay: as above; conditions: Gynecologic cancer cell panel viability, ATPlite luminescence, 48 h; series mostly up to 57.5 µM
# Outline: as §2
# Tov112D = assay: as above; conditions: Gynecologic cancer cell panel viability, ATPlite luminescence, 48 h; series mostly up to 57.5 µM
# Outline: as §2
# [1] = Drug repurposing screens with cells derived from glioblastoma tumor samples (AID 1345199); conditions: GBM patient neurospheres viability, ATP luminescence, 48 h; also: nearly all actives have a fitted effect of over 40% in size; also: potency is read from the fitted curve at half-maximal effect
# Outline: (§3)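 Primary testing used CD133+ neurospheres from four GBM patients, seven concentrations, 48 h exposure and ATP-based viability; confirmation added three slower-growing patient lines.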
# astro = assay: as above; conditions: viability, ATP luminescence, 48 h; series mostly up to 45.9 µM
# Outline: as §3
# [2] = at 45.9 µM (top of the series), tumour line B
# [3] = at 45.9 µM (top of the series), tumour line D
# [4] = at 46 µM (top of the series), tumour line A
# [5] = at 46.1 µM (top of the series), tumour line C
SMILES,Potency (UISO),Potency (WaGa),Potency (C33A),Potency (CAOV3),Potency (CASKI),Potency (Es-2),Potency (HeLa),Potency (Hek293T),Potency (JEG-3),Potency (OV90),Potency (PA-1),Potency (SKOV3),Potency (Tov-21-G),Potency (Tov112D),"activity, negative = cell killing [1, 2] [%]","activity, negative = cell killing [1, 3] [%]","activity, negative = cell killing [1, 4] [%]","activity, negative = cell killing [1, 5] [%]",Potency (astro),Potency ([1]; tumour line A)
CC1c2ccccc2CN1NC(=O)c1ccc(Cl)c(S(N)(=O)=O)c1 (stereo not drawn),inactive,inactive,inactive,inactive,inactive,inactive,inactive,inactive,inactive,inactive,inactive,inactive,inactive,inactive,-2.5,-6.17,-22.8,-11.2,inactive,
O=C(O)Cc1ccccc1Oc1ccc(Cl)cc1Cl,inactive,inactive,inactive,inactive,inactive,inactive,inactive,inactive,inactive,inactive,inactive,inactive,inactive,inactive,-7.43,-9.2,,1.53,inactive,
CC(=O)CC/C=C(\C)CC/C=C(\C)CC/C=C(\C)CCC=C(C)C,inactive,inactive,inactive,inactive,inactive,inactive,inactive,inactive,inactive,inactive,inactive,inactive,inactive,inactive,-12.4,-10.7,,4.26,inactive,
O=C(O)c1ccccc1S,inactive,inactive,inactive,inactive,inactive,inactive,inactive,inactive,inactive,inactive,inactive,inactive,inactive,inactive,0.0031,6.57,,1.53,inactive,
CCO[C@H](Cc1ccc(OCCc2ccc(OS(C)(=O)=O)cc2)cc1)C(=O)O,inactive,inactive,inactive,inactive,inactive,inactive,inactive,inactive,inactive,inactive,inactive,inactive,inactive,inactive,-8.78,-11.2,,-26,inactive,14.1 µM (active)
CC(=O)OCC(=O)Nc1cc(C#N)cc(NC(=O)COC(C)=O)c1Cl,inactive,inactive,inactive,inactive,inactive,inactive,inactive,inactive,inactive,inactive,inactive,inactive,inactive,inactive,-11,-1.03,,-3.42,inactive,
O=C(O)c1[nH]n(-c2ccc(S(=O)(=O)O)cc2)c(=O)c1N=Nc1ccc(S(=O)(=O)O)cc1,inactive,inactive,inactive,inactive,inactive,inactive,inactive,inactive,inactive,inactive,inactive,inactive,inactive,inactive,1.15,-22.4,,-16.3,inactive,28.2 µM (active)
CO/N=C(/C(=O)N[C@@H]1C(=O)N2C(C(=O)O)=C(Cn3nnc(C)n3)CS[C@H]12)c1csc(N)n1,inactive,inactive,inactive,inactive,inactive,inactive,inactive,inactive,inactive,inactive,inactive,inactive,inactive,inactive,-1.74,2.54,-14.3,9.89,inactive,
O=C(O)[C@@H](O)[C@H](O)[C@H](O)[C@@H](O)C(=O)O,inactive,inactive,inactive,inactive,inactive,inactive,inactive,inactive,inactive,inactive,inactive,inactive,inactive,inactive,-15.2,6.93,,-6.4,inactive,
CO[C@@]1(NC(=O)CSC[C@@H](N)C(=O)O)C(=O)N2C(C(=O)O)=C(CSc3nnnn3C)CS[C@@H]21,inactive,inactive,inactive,inactive,inactive,inactive,inactive,inactive,inactive,inactive,inactive,inactive,inactive,inactive,-3.3,-19.7,-20.1,-4.96,inactive,
CCOc1ccc(NS(=O)(=O)c2ccc(N)cc2)nn1,inactive,inactive,inactive,inactive,inactive,inactive,inactive,inactive,inactive,inactive,inactive,inactive,inactive,inactive,-20.8,5.52,-27.9,9.99,inactive,
CN1CCCN=C1/C=C/c1cccs1,inactive,inactive,inactive,inactive,inactive,inactive,inactive,inactive,inactive,inactive,inactive,inactive,inactive,inactive,-1.18,-9.69,-29.5,6.9,inactive,
